Screening results (PubChem)
The full list was thinned out, with hits kept by preference.
Candida biofilm = kills Candida albicans biofilms; hit rate 0.14% among 85,000; AID 834; C. albicans biofilm + clotrimazole, Alamar Blue; inhibition, % at 6 µM;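 active = inhibition above 20%; inactive = inhibition below 20%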;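 note: preformed 24 hr biofilms exposed to compound for 48 hr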
D1 mod = D1 dopamine receptor (human) allosteric modulation; P21728; hit rate 5.9% among 58,000; HEK293 D1, CRE-luciferase, dopamine EC30 potentiation; actives deviate in either direction; B-score at 10 µM;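 active = luminescence count or its row- and column-corrected plate score outside the 99.7% band of the plate's sample wells, on either side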
HePTP inh = human HePTP phosphatase inhibition | recombinant HePTP phosphatase activity, OD absorbance | hit rate 0.64% among 110,000 | AID 521 | P35236 | inhibition, % at 20 µM; in the data active = inhibition above about 50%
Target sequence (P35236 whole entry, looked up): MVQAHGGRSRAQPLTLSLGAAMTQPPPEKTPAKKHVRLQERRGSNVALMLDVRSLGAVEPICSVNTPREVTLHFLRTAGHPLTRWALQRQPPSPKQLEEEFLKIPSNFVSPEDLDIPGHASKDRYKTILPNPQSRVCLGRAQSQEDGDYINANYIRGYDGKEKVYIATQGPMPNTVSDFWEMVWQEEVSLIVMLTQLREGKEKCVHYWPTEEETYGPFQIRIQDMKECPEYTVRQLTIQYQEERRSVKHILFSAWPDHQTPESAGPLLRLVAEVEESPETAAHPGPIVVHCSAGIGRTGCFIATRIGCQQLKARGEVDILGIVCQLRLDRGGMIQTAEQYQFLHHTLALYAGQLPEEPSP
TNAP act mid DEA = activates human TNAP at intermediate phosphate acceptor concentration; 64,000 tested, under 10 active; activation factor at 20 µM; purified TNAP, CDP-star luminescence, 100 mM DEA, 30 min; active compounds read high; scale: 0 levamisole-inhibited, 1 vehicle-only enzyme;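 active = activation factor of at least 2 at 20 µM, relative to controls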
FXIIa inh mix = blocks human factor XIIa in pooled compound mixtures | AID 684 | P00748 | purified FXIIa, fluorogenic substrate | hit rate 0.2% among 62,000 | inhibition, % at 5 µM
FXIa inh mix = factor XIa (human) inhibition, mixture screen. P03951. hit rate 0.19% among 62,000. purified FXIa, fluorogenic substrate, pooled mixtures. inhibition, % at 5 µM;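 note: each value is inhibition by a whole ten-compound pool holding the compound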
D1 mod confirm = D1 receptor (human) allosteric modulation, confirmed | HEK293 D1 CRE-luciferase, dopamine EC30 potentiation; active compounds read high | hit rate 88% among 2,200 | shares compounds with D1 mod | luminescence at 10 µM;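 active = luminescence in either of two replicates above the same-plate mean plus 3 SD of the low-dose dopamine control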
D1 no dopamine = secondary test of D1 modulators: activity without dopamine. hit rate 0.8% among 1,900. HEK293 D1 CRE-luciferase, luminescence, no dopamine; active compounds read high. luminescence at 10 µM. AID 646. shares compounds with D1 mod; in the data active = luminescence above about 3900
Isoprot counter = counter-screen for D1 modulators: isoproterenol response in HEK293 cells; shares compounds with D1 mod; HEK293 D1 CRE-luciferase, isoproterenol EC30 counter-screen; active compounds read high; luminescence at 10 µM; hit rate 63% among 2,200;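 active = luminescence in either replicate above plate mean of wells with a partly effective reference agonist dose plus 3 SD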;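 note: isoproterenol raises cAMP through native beta-adrenoceptor Gs so signal bypasses D1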
Of the large screens only hits and unclear results are named; the others gave an inactive call (follow-up assays come after a bar, where shown). Cut-off read from the data, not from the text of the source, unless noted: active = inhibition above about 20% (passing the limit was not always enough); inactive = the rest.

N#Cc1cnn(Cc2ccccc2)c1/N=C/N1CCOCC1	D1 mod 5.5 | D1 mod confirm 8140 | D1 no dopamine inactive | Isoprot counter inactive
C=CCNC(=O)c1ccc(C)cc1Cl	none
COC(=O)c1c(-c2ccccc2Cl)csc1NC(=O)C1C2CCC(C2)C1C(=O)O (stereo unspecified)	none (no result: Candida biofilm, D1 mod, TNAP act mid DEA, FXIIa inh mix, FXIa inh mix)
O=C(CSc1nc(Nc2ccccc2)nc(N2CCOCC2)n1)Nc1ccc2c(c1)OCCO2	D1 mod 3.4 | D1 mod confirm 8860 | Isoprot counter 3340
CCn1c(SCC#N)nc2c(c1=O)C1(CCCC1)Cc1ccccc1-2	D1 mod 2.5 (no result: FXIIa inh mix, FXIa inh mix) | D1 mod confirm 7420 | Isoprot counter inactive
COCCNC(=O)c1ccc(N(C)S(=O)(=O)c2ccc(OC)c(OC)c2)cc1	D1 mod 11.1 | D1 mod confirm 14404 | D1 no dopamine inactive | Isoprot counter 3924
N#Cc1c(-c2ccco2)cc(-c2cccnc2)nc1N	D1 mod 8.3 | D1 mod confirm 14352 | D1 no dopamine inactive | Isoprot counter 5436
COc1ccc(OC)c(NC(=O)COC(=O)c2ccc(-n3cnnn3)cc2)c1	none
Cc1nc(CSc2nnc3scc(-c4ccccc4)n23)cs1	D1 mod 10.1 (no result: Candida biofilm) | D1 mod confirm 21372 | D1 no dopamine inactive | Isoprot counter 4364
CCOc1ccc(-c2noc(-c3cccnc3)n2)cc1OC	D1 mod 4.3 | D1 mod confirm 10956 | D1 no dopamine inactive | Isoprot counter inactive
CCOc1c(I)cc(/C=C2\C(=O)ON=C2c2ccccc2)cc1OC	none (no result: Candida biofilm, D1 mod, TNAP act mid DEA, FXIIa inh mix, FXIa inh mix)
COc1cc(C(=O)N2CCN(c3cc(Cl)ccc3Cl)CC2)cc(OC)c1OC	D1 mod 6.5 | D1 mod confirm 10496 | D1 no dopamine inactive | Isoprot counter 4396
O=c1c2c(-c3ccco3)csc2nc(SCc2cn3cccnc3n2)n1-c1ccccc1	D1 mod 8.4 | D1 mod confirm 15872 | D1 no dopamine inactive | Isoprot counter 12828
Nc1nc(C2CC2)c(Sc2sc(N)nc2C2CC2)s1	D1 mod 10 | D1 mod confirm 11736 | D1 no dopamine inactive | Isoprot counter 4288
COc1ccc(NC(=O)C2CCCN2c2ccc(OC)c(OC)c2)cc1OC (stereo unspecified)	D1 mod 6.04 | D1 mod confirm 15612 | D1 no dopamine inactive | Isoprot counter 4296
CC(C)c1ccc(NC(=O)C(=O)NCCCN2CCOCC2)cc1	none (no result: Candida biofilm, D1 mod, TNAP act mid DEA, FXIIa inh mix, FXIa inh mix)
Cc1ccccc1NC(=O)CSc1nc(Nc2ccccc2)nc(N2CCOCC2)n1	none
N#Cc1nc(-c2ccccc2F)oc1NCc1ccccc1	D1 mod 7.9 | D1 mod confirm 14936 | D1 no dopamine inactive | Isoprot counter 4992
COC(=O)C1=C(C)N(CCc2ccc(OC)cc2)C(=O)C1	none
COCCNC(=O)c1ccc(OC)c(OC)c1	none (no result: Candida biofilm, D1 mod, TNAP act mid DEA, FXIIa inh mix, FXIa inh mix)
COc1cc(C(=O)N2CCN(c3cccc(C)c3C)CC2)cc(OC)c1OC	none (no result: Candida biofilm)
Cc1nc2ccccc2c2oc(C(=O)NCCCN3CCCC3=O)cc12	none
CCOC(=O)c1cc2c(=O)n3ccccc3nc2n(CCOC)c1=NC(=O)c1ccncc1	none
CN(C)c1nc(N)nc(CSc2n[nH]c(-c3ccccc3)n2)n1	D1 mod 7.8 | D1 mod confirm 9244 | D1 no dopamine inactive | Isoprot counter 3340
CCOC(=O)c1cc2c(=O)n3ccccc3nc2n(Cc2ccco2)c1=NC(=O)c1cccnc1	none
CCOc1cc(C(=O)NCCOC)ccc1OC	D1 mod 4.81 | D1 mod confirm 7216 | D1 no dopamine inactive | Isoprot counter inactive
CCCc1cc(=O)oc2cc3oc(C)c(C)c3cc12	none
O=C(Nc1cccc(C(F)(F)F)c1)/C(=C\c1cccs1)NC(=O)c1cccs1	none (no result: Candida biofilm, D1 mod, TNAP act mid DEA, FXIIa inh mix, FXIa inh mix)
Cc1ccccc1-c1cc(C(=O)Nc2ccccc2C(F)(F)F)c2ccccc2n1	none (no result: Candida biofilm, D1 mod, TNAP act mid DEA, FXIIa inh mix, FXIa inh mix)
CCCCn1c(NC(C)CC)nc2c1c(=O)[nH]c(=O)n2C (stereo unspecified)	D1 mod 11 | D1 mod confirm 21532 | D1 no dopamine inactive | Isoprot counter 5652
COc1ccc(-c2c3c(=O)n(C)c(=O)n(C)c3c3nnc4ccccc4n23)cc1	none
CC(C)Sc1nc2c(c(=O)n1-c1ccc(F)cc1)SCC2	D1 mod 11 | D1 mod confirm 23632 | D1 no dopamine inactive | Isoprot counter 4124
c1ccc2c(c1)oc1c(Nc3ccc4c(c3)OCO4)ncnc12	D1 mod 3.1 | D1 mod confirm 6592 | Isoprot counter 2980
O=C(O)CCCCCN1C(=O)C(=O)/C(=C(/O)c2ccc([N+](=O)[O-])cc2)C1c1ccc(F)cc1 (stereo unspecified)	none (no result: Candida biofilm, D1 mod, TNAP act mid DEA, FXIIa inh mix, FXIa inh mix)
Cc1cc(=O)oc2cc(OCC(=O)NCCc3nc4ccccc4[nH]3)ccc12	D1 mod 3.2 (no result: Candida biofilm) | D1 mod confirm 6860 | D1 no dopamine inactive | Isoprot counter inactive
CN(C)c1ccc(C2/C(=C(/O)c3ccccc3)C(=O)C(=O)N2Cc2ccccc2)cc1 (stereo unspecified)	none (no result: Candida biofilm, D1 mod, TNAP act mid DEA, FXIIa inh mix, FXIa inh mix)
O=C(CSc1n[nH]c(-c2ccccc2)n1)c1ccccc1	none
CC(C)(C)C1CCc2onc(C(=O)N3CCOCC3)c2C1 (stereo unspecified)	D1 mod 6 | D1 mod confirm 10148 | D1 no dopamine inactive | Isoprot counter 3152
O=C(N/N=C/c1cccs1)C1CC(=O)N(c2ccc(Cl)cc2)C1 (stereo unspecified)	none (no result: Candida biofilm, D1 mod, TNAP act mid DEA, FXIIa inh mix, FXIa inh mix)
O=S(=O)(c1ccc(SCCO)nc1)N1CCCC1	none
Cc1ccc(C2C(C#N)=C(N)Oc3n[nH]c(-c4cccs4)c32)s1 (stereo unspecified)	D1 mod 4.6 | D1 mod confirm 13468 | D1 no dopamine inactive | Isoprot counter inactive
CSc1ncccc1C(=O)OCc1ccccc1	none (no result: D1 mod)
CN1C(=S)SC(C)(C)C1/[N+]([O-])=C/c1cccnc1 (stereo unspecified)	D1 mod 7.51 | D1 mod confirm inactive | D1 no dopamine inactive | Isoprot counter inactive
CCOC(=O)CCn1c2nc(C)cc(C)c2c(=O)n1-c1ccccc1	D1 mod 2.24 | D1 mod confirm inactive | D1 no dopamine inactive | Isoprot counter inactive
COC(=O)c1cn(-c2ccccc2)nc1C(=O)OC	D1 mod 18 | D1 mod confirm 20700 | D1 no dopamine inactive | Isoprot counter 4544
O=C(CSc1nc(Nc2ccccc2)nc(N2CCOCC2)n1)N1CCc2ccccc21	none
COc1ccc(C(=O)Oc2cccnc2)cc1OC	D1 mod 8.6 | D1 mod confirm 20932 | D1 no dopamine inactive | Isoprot counter 3844
CCC(C(=O)NC1CCCC1)N(C(=O)Cn1nnc(-c2ccc(OC)c(OC)c2)n1)C1CCCCC1 (stereo unspecified)	D1 mod 6.8 | D1 mod confirm 9072 | D1 no dopamine inactive | Isoprot counter 3972
